# The list is not random: actives were taken first. Their share in the collection is about 8.9%.
# D3 antag: blocks the human D3 dopamine receptor | P35462 | D3R cells, DiscoveRx beta-arrestin luminescence, antagonist mode; stronger effect = lower value | max response, negative = inhibition, % | hit rate 2.5% among 360,000 | AID 652054; in the data active = max response below about -50%; inconclusive = no clear call, values can overlap the other calls; note: % is set by controls: 0 for no effect and ±100 for the full control effect
# Target sequence (P35462 whole entry, looked up): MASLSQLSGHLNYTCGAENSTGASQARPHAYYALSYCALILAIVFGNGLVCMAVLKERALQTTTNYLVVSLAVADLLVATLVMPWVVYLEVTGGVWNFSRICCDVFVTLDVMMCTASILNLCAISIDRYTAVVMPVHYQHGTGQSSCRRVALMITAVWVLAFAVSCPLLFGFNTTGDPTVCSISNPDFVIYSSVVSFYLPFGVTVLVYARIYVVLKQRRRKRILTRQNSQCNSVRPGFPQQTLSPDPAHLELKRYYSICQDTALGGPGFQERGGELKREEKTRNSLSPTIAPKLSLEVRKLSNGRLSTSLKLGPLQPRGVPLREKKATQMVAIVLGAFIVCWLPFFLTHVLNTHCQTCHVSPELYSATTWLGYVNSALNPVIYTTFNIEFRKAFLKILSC
#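 Cells plated overnight at 1500 cells/well, then exposed to library compounds with dopamine controls for 90 minutes at 37 degrees C. DiscoveRx reagent added for 30–60 minutes at room temperature; luminescence read, quantitative HTS format.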
# SW480 rerep: DNA re-replication induction in SW480 cells; SW480 DNA re-replication, Hoechst DNA content imaging, 48 h; Potency, µM (top dose mostly 46.1 µM), for the others: at the highest dose re-replication activation, usual class: activators; hit rate 1.8% among 340,000; AID 624297; note: potency is the fitted concentration of half-maximal effect; % of control where 0% means no effect; nearly all actives have a fitted effect of over 55% in size
#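 Quantitative HTS format with DMSO vehicle controls; 48 hr drug incubation at 37 C, then 40 min Hoechst staining and scanning imager measurement at 405 nm excitation.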
# KB-3-1 cytotox: KB-3-1 parental cell cytotoxicity; KB-3-1 viability, CellTiter-Glo ATP luminescence, 72 h; Potency, µM (highest dose often 46.1 µM), actives largely listed as cytotoxic; hit rate 1.4% among 400,000; AID 1347075; note: potency is the fitted concentration of half-maximal effect; % is set by controls: 0 for no effect and ±100 for the full control effect; nearly all actives have a fitted effect of over 60% in size
#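 Here the drug-naive KB-3-1 line serves as comparator for MDR sub-line selectivity; cells received compound titrations, 72 h at 37 °C, then CellTiter-Glo readout.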
# D3 ag: agonists of human D3 dopamine receptor; P35462; D3R DiscoveRx beta-arrestin cells, luminescence, 90 min; max activation, %; hit rate 0.58% among 410,000; AID 652048; in the data active = max activation above about 30%; note: 0% is about no effect
#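 Agonist mode: compounds and dopamine controls were applied to plated cells for 90 min at 37 degrees C after an overnight attachment at 1500 cells/well. Luminescent read-out followed 30 - 60 minutes at room temperature with DiscoveRx detection reagent.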
# KB-V1 cytotox: kills drug-selected multidrug resistant KB-V1 cells. KB-V1 MDR cells viability, CellTiter-Glo, 72 h. Potency, µM (titrated, usually from 46.1 µM), usual class: cytotoxic. hit rate 3.4% among 400,000. AID 1347076; note: potency is the fitted concentration of half-maximal effect; % is set by controls: 0 for no effect and ±100 for the full control effect; nearly all actives have a fitted effect of over 60% in size
#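 Cytotoxicity via CellTiter-Glo luminescence after 72 h compound exposure at 37 degrees C. Cells: drug-selected KB-V1 line, DMEM phenol-red free plus 10% FBS. Compounds tested at multiple concentrations; normalized data fitted to concentration-effect curves.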
# MCF10A rereplic: inducers of DNA re-replication in MCF 10A breast cells; MCF 10A DNA re-replication, Hoechst nuclear intensity, 48 h; hit rate 2.9% among 350,000; Potency, µM (top dose mostly 46.1 µM), without a hit: top-dose activity, positive = re-replication, actives largely listed as activators; note: potency is the fitted concentration of half-maximal effect; % of control where 0% means no effect; nearly all actives have a fitted effect of over 50% in size
# Active calls of the source: *; i = inactive; ? = inconclusive; · = not tested or not shown; ! = not confirmed by another sample; [ ] = dose if it differs, or a comment. Unless noted, calls come from the whole dose curve; as a rule, active = well fitted curve in the direction sought with a large enough effect; inconclusive = small, poorly fitted or top-dose-only effect, or another doubt; inactive = no such curve, though single readings can be large; an effect the other way counts as inactive or inconclusive.
SMILES,D3 antag,SW480 rerep,KB-3-1 cytotox,D3 ag,KB-V1 cytotox,MCF10A rereplic
COc1ccccc1Cc1c(-c2cccc(Cl)c2)nc2ccc(C)cn12,7,·,?,2,?,·
CCOc1cccc(OCCOCCOc2ccccc2C(C)=O)c1,-12,-1%,i,2,15µM*,1%
O=C(c1ccc([N+](=O)[O-])s1)N1CCCc2ccccc21,-19,6.5µM*,i,-5,?,14%
Cc1ccc2c(=O)cc(C(=O)Nc3ccc(S(=O)(=O)N4CCCCCC4)cc3)oc2c1C,·,·,i,-4,i,·
C#CCOc1ccc(C2C3=C(CC(C)(C)CC3=O)N(CC(=O)O)C3=C2C(=O)CC(C)(C)C3)cc1OC,2,-5%,i,7,i,-1%
CCCC(=O)OCCNc1cc(Sc2nccn2C)c2nonc2c1[N+](=O)[O-],-92*,20%,?,-34,i,?
COc1ccccc1Nc1ncnc2c1c(C)c(C)n2CCCN(C)C,-24,21µM*,i,-2,i,?
COc1ccccc1N1CCN(Cc2cc3c(cc2O)OCO3)CC1,-81*,-2%,i,-26,i,5%
O=C(COC(=O)CCc1c[nH]c2ccccc12)NC(c1ccccc1)c1ccccc1,5,-12%,i,39*,i,-5%
COc1ccc(C(=O)NCc2ccccn2)cc1,-65*,-6%,i,-5,i,1%
Cc1c(C(=O)NCc2ccc(F)cc2)sc(=O)n1Cc1ccc(C(=O)c2ccccc2)cc1,-12,·,?,2,10µM*,·
CC(/C=N/n1c(-c2ccco2)n[nH]c1=S)=C\c1ccco1,-12,-6%,i,0,i,-2%
CCOC(=O)C1CCN(Cc2ccc3ccccc3c2)CC1,-75*,4%,i,-26,i,16%
CC(C)C(=O)N1CCC1(C)C(=O)Nc1ccc(-n2cncn2)cc1 (stereo not drawn),16,·,i,8,i,·
Cn1nc(C(=O)NCc2ccccc2)c2ccccc2c1=O,4,-1%,i,2,i,20%
NC(=O)C(C1=CCCCC1)c1ccccc1 (stereo not drawn),-15,-11%,i,-6,i,5%
COc1ccccc1N(C)S(=O)(=O)c1ccc(C(=O)Nc2cc(OC)c(OC)c(OC)c2)cc1,33,?,16µM*,6,?,?
CNC1CCc2cc(OC)c(OC)c(OC)c2-c2ccc(OC)c(=O)cc21 (stereo not drawn),·,0.12µM*,·,·,·,0.075µM*
Cc1nc2c(=O)[nH]n(C)c2nc1C,15,·,i,6,i,·
Cc1nc(N2CCN(C(=O)c3cccs3)CC2)c2c3c(sc2n1)CCCC3,18,12%,i,4,?,?
COc1ccc(N2CC(C(=O)Nc3ccc([N+](=O)[O-])cc3Br)CC2=O)cc1 (stereo not drawn),-10,-9%,i,-2,i,-28%
Cc1ccc(NC(=O)c2ccc(S(=O)(=O)N3CCOCC3)cc2)nc1,-26,-7%,i,0,16µM*,0%
O=C(NCc1ccc(F)cc1)c1cc(-c2ccc(Cl)cc2)n[nH]1,·,·,i,-11,i,·
O=C(Nc1ccc(F)cc1)C1CCN(c2nc3ccccc3n3cccc23)CC1,·,·,·,2,·,·
CCC(=O)NC(c1ccc(OC)c(OC)c1)c1cc(Cl)c2cccnc2c1O (stereo not drawn),-4,?,3.3µM*!,2,?,?
SMILES,D3 antag,SW480 rerep,KB-3-1 cytotox,D3 ag,KB-V1 cytotox,MCF10A rereplic
COc1ccc(OCc2nnc(SC(C)C(=O)Nc3ccc(N4CCOCC4)cc3)n2C)cc1 (stereo not drawn),-77*,-6%,i,-11,i,0%
Nc1ccc(-c2nc3ccc(N)cc3[nH]2)cc1,8,5%,i,2,i,0%
CCC(=O)/C=C1/Sc2ccccc2N1CC,-9,3%,i,-5,i,?
CCOC(=O)c1ccc2nc(NC(=O)c3ccco3)sc2c1,41,?,i,7,?,21µM*
CCc1cccc(NC(=O)c2ccc3c(c2)N(Cc2cccc(Cl)c2)C(=O)c2ccccc2S3=O)c1 (stereo not drawn),·,·,i,3,i,·
Cc1onc(-c2ccccc2)c1C(=O)N/N=C(\N)COc1ccc(Cl)cc1,?,12%,?,18,15µM*,15%
Nc1ncnc2c1C1(CCCCC1)Cc1ccccc1-2,-16,1%,?,-9,23µM*,1%
COC(=O)C(CCSC)NC(=O)C1CCN(c2ncnc3c2nc2n3CCCCC2)CC1 (stereo not drawn),·,·,·,-1,·,·
N#CC1=C(N)NC(SCc2ccc(Cl)cc2)=C(C#N)C12CCCCC2,0,7%,?,1,i,?
CCOc1ccc(OCc2ccc(C(=O)N/N=C(\C)c3ccccn3)cc2)cc1,-81*,?,?,-26,?,?
Cc1ccc(-c2nc3sc(CCNS(=O)(=O)c4cc(F)ccc4F)c(C)n3n2)cc1,·,·,·,8,·,·
COc1cc2c(NC3CCN(C)CC3)nc(N3CCN(C)CC3)nc2cc1OCCCN(C)C,·,·,?,·,i,·
Cc1ccc(NC(=O)N(CCCN2CCOCC2)Cc2cccs2)cc1C,-68*,?,i,-11,i,-3%
CO/N=C/c1ccc(N2CCN(C(=O)c3ccc(Cl)cc3Cl)CC2)c([N+](=O)[O-])c1,57,15%,13µM*,11,2.6µM*,11%
COc1ccccc1-c1sc2ccccc2c1C#Cc1ccc(N(C)C)cc1,3,8.2µM*,i,6,i,?
CC(CN(C)Cc1ccccc1)OC(=O)c1ccccc1F (stereo not drawn),-10,-1%,i,-4,i,4%
Cc1c(C)c2cc(Cl)c(O)c(CN3CCCCC3)c2oc1=O,-15,1%,i,-3,i,9%
COCCCNC(=O)/C(C#N)=C/c1cccc(NC(=O)c2ccccc2Cl)c1,-14,1.6µM*,i,-9,?,26%
O=C(NC1CCCCC1)C(c1ccc2ncccc2c1)N(Cc1ccccc1)C(=O)c1ccc2c(c1)OCCO2 (stereo not drawn),-10,-3%,i,11,i,0%
CC1CCN(c2ccc(NC(=O)c3ccc([N+](=O)[O-])o3)cc2)CC1,?,9.2µM*,5.2µM*,-25,10µM*,3.3µM*
